Inconclusive results are not listed. Active and inactive are the calls of the source. How the source made its calls: active means hit-call score of the fitted dose curve at least 0.9, where 1 is the maximum; inconclusive means response in the unintended direction; inactive means score below 0.9.
What follows are molecules tested against human Matrix Metalloproteinase-9 (MMP9), MMP9 (gene 4318) (UniProt P14780) (assay: NVS_ENZ_hMMP9: NovaScreen (NVS) Enzymatic Assay for human Matrix Metalloproteinase-9 (MMP9) (AID 2283190);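 further: cell-free recombinant MMP9 protease activity read by fluorescent substrate signal; active means inhibition seen as loss of fluorescence signal versus DMSO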).
Chain of human Matrix Metalloproteinase-9 (MMP9), MMP9 (gene 4318) (P14780 whole entry, looked up): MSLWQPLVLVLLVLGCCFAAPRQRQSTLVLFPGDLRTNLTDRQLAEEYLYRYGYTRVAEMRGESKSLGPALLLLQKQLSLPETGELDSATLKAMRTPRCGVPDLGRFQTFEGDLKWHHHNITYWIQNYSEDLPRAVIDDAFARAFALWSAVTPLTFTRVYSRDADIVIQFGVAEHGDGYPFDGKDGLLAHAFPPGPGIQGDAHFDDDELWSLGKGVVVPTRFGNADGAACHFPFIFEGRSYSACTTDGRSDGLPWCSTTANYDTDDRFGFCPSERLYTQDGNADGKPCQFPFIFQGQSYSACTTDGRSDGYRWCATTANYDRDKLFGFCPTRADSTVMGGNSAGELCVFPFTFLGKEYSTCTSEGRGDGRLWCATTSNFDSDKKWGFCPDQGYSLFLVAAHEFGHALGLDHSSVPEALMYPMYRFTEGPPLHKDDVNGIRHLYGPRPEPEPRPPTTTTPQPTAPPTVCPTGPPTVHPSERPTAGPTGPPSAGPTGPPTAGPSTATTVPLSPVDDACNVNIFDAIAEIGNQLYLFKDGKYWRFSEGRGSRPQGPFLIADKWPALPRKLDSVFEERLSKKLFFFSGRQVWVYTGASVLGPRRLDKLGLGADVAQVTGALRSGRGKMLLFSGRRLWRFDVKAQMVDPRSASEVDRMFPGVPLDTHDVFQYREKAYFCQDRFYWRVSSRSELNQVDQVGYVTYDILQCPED
How it was run: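 Cell-free fluorescence-intensity enzyme activity assay using extracted protein, read 1 h after dosing. Loss of signal versus DMSO baseline indicates inhibition; primary screen in duplicate at 25 uM, actives followed up in concentration series.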

| Structure (SMILES) | outcome | AC50 |
| --- | --- | --- |
| C=CCCCCCCCCCC | inactive | – |
| C=C(C#N)C(=O)OCC | – | 8.63 µM (active) |
| CC(C)CC(C)CC(O)CC(C)C (centres undefined) | – | 5.13 µM (active) |
| CCC(C)=O | – | 6.96 µM (active) |
| c1ccc2[nH]cnc2c1 | – | 7.49 µM (active) |

Each molecule was assayed against human Phosphodiesterase 10 (PDE10), PDE10A (gene 10846) (UniProt Q9Y233) (assay: NVS_ENZ_hPDE10: NovaScreen (NVS) Enzymatic Assay for human Phosphodiesterase 10 (PDE10) (AID 2283195)).
Chain of human Phosphodiesterase 10 (PDE10), PDE10A (gene 10846) (Q9Y233 whole entry, looked up): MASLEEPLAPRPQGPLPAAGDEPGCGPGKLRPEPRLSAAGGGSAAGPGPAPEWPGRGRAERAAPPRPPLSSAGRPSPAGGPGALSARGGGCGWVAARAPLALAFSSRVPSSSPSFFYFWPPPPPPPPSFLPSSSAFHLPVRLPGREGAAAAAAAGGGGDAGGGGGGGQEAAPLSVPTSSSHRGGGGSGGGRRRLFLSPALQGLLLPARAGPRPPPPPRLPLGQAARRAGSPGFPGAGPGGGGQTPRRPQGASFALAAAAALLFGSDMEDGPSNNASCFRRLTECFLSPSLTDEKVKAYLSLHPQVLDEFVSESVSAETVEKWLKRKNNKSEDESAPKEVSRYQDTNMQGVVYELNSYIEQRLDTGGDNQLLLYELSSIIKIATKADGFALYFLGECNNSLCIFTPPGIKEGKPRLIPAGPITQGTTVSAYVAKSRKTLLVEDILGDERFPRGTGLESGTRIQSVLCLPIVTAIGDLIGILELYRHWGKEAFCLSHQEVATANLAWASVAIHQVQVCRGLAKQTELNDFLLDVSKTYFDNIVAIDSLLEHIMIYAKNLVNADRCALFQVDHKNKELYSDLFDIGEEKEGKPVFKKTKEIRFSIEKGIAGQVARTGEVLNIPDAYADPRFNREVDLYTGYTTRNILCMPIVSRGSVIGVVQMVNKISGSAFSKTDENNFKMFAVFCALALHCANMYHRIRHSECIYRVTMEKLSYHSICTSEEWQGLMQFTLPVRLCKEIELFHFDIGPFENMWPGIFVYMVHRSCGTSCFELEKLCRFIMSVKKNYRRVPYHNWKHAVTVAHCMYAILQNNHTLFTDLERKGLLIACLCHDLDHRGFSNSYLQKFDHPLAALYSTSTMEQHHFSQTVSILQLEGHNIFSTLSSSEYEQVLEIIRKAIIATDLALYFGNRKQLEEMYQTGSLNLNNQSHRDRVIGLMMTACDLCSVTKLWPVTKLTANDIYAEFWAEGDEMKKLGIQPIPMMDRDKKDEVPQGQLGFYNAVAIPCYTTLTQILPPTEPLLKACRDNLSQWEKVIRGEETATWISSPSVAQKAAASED
How it was run: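 Fluorescence readout after mobility-shift separation of substrate and product, 1 h reaction with recombinant human enzyme. Single-concentration duplicates at 25 uM, then concentration-response up to 50 uM for chemicals reaching threshold; DMSO baseline.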

| Structure (SMILES) | outcome | AC50 |
| --- | --- | --- |
| CC=Cc1ccc(OCC)c(O)c1 | inactive | – |
| C=C(C)[C@H]1CC=C(C)C(=O)C1 | inactive | – |
| O=C1OC(=O)c2c(Br)c(Br)c(Br)c(Br)c21 | inactive | – |
| CCCCC(CC)(CO)CO | inactive | – |
| C=CC(=O)OCCCC | – | 10.2 µM (active) |
| CCC1CCCCC1 | inactive | – |
| COc1ccc(OC)c(N=Nc2c(O)ccc3ccccc23)c1 | – | 42.3 µM (active) |
| CC(C)Nc1nc(N)nc(Cl)n1 | inactive | – |
| O=CN1CCOCC1 | inactive | – |
| CS(=O)(=O)c1ccc(C2=C(c3ccccc3)C(=O)OC2)cc1 | inactive | – |
| COc1cccc(OC)c1O | inactive | – |
| O=[N+]([O-])c1cccc(Cl)c1 | – | 25 µM (active) |

The molecules below were run against human Phosphoinositide 3-kinase alpha (PI3Ka), PIK3CA (gene 5290) (UniProt P42336) (assay: NVS_ENZ_hPI3Ka: NovaScreen (NVS) Enzymatic Assay for human Phosphoinositide 3-kinase alpha (PI3Ka) (AID 2283196)).
Chain of human Phosphoinositide 3-kinase alpha (PI3Ka), PIK3CA (gene 5290) (P42336 whole entry, looked up): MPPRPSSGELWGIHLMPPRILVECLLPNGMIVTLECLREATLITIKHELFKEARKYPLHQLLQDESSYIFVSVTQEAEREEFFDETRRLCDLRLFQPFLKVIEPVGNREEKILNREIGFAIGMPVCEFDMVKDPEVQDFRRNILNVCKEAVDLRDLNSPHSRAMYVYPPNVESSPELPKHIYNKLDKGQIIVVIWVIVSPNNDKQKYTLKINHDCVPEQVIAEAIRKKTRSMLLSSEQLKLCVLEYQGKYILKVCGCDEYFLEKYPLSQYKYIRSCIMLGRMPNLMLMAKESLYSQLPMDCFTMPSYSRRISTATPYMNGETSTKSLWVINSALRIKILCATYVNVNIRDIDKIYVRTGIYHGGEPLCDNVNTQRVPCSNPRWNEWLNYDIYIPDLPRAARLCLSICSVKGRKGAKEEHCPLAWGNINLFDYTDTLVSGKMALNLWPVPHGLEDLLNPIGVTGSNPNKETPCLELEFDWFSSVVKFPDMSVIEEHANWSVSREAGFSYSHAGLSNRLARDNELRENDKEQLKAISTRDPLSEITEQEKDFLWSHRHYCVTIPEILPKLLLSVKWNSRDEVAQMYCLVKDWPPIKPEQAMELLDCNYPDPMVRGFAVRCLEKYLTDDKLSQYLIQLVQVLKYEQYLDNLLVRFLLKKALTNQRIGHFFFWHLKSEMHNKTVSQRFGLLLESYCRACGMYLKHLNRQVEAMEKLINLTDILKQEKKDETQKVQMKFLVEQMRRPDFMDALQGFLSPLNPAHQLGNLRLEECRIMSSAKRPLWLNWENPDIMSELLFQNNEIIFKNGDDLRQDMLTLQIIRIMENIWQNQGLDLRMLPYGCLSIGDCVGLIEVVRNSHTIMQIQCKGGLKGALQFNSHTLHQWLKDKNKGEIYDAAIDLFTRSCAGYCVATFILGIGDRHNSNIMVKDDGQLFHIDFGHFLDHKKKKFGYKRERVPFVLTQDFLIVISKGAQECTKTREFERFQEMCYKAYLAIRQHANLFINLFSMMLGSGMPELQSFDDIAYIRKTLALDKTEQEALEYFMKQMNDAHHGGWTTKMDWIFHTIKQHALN
How it was run: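 Enzyme activity as fluorescence after mobility-shift separation of substrate and product, 1 h reaction, recombinant human PI3Kα; concentration-response to 50 uM max for chemicals passing a 25 uM duplicate screen.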

| Structure (SMILES) | outcome | AC50 |
| --- | --- | --- |
| CCCCCCOCCOCCO | inactive | – |
| CCOc1ccc(NC(=O)CC(C)=O)cc1 | inactive | – |
| C=CC(=O)OCCCC | – | 0.00235 µM (active) |
| CC(=O)c1c(C)c([N+](=O)[O-])c(C(C)(C)C)c([N+](=O)[O-])c1C | inactive | – |
| COC(C)(C)CC(C)=O | inactive | – |
| COc1cc(Cl)c(OC)cc1N | inactive | – |
| O=CN1CCOCC1 | inactive | – |
| CC(=O)CC(=O)Nc1ccccc1 | inactive | – |
| Cc1ccc(C)o1 | inactive | – |

The molecules below were run against human Vascular Endothelial Growth Factor Receptor 1 (VEGFR1), FLT1 (gene 2321) (UniProt P17948) (assay: NVS_ENZ_hVEGFR1: NovaScreen (NVS) Enzymatic Assay for human Vascular Endothelial Growth Factor Receptor 1 (VEGFR1) (AID 2283226)).
Chain of human Vascular Endothelial Growth Factor Receptor 1 (VEGFR1), FLT1 (gene 2321) (P17948 whole entry, looked up): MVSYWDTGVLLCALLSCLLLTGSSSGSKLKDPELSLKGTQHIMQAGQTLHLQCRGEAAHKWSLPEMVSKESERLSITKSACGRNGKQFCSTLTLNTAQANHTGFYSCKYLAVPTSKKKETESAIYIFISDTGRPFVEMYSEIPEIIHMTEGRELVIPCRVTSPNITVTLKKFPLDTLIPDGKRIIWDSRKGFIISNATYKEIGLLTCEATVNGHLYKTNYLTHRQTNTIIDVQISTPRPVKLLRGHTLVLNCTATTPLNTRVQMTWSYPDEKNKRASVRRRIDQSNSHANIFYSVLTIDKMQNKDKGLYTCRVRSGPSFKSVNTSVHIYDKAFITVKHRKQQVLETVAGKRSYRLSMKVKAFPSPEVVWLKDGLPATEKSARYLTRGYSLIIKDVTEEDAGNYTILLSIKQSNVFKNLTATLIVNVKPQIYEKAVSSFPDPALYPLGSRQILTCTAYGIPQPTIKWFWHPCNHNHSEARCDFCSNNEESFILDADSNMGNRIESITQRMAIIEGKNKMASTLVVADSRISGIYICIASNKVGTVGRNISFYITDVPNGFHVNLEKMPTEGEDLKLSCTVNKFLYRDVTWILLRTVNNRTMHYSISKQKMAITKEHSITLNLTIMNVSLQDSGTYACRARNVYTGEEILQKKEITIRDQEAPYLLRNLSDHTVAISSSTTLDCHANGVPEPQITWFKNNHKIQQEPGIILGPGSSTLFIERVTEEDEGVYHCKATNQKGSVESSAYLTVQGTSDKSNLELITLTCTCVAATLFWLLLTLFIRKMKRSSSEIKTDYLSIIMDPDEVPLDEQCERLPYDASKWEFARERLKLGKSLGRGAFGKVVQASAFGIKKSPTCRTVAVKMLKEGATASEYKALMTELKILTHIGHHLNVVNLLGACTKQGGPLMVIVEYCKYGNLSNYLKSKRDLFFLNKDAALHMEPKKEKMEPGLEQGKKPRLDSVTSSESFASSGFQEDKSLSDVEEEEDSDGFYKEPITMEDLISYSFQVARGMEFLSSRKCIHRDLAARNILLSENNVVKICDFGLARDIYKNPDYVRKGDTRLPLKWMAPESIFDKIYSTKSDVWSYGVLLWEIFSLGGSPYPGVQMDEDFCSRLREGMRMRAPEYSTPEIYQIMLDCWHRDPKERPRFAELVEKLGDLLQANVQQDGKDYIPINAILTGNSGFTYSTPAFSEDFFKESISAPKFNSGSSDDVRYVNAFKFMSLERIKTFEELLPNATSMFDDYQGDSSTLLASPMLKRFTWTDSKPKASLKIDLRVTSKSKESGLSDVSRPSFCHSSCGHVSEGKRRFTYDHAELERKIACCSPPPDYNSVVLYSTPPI
How it was run: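 Kinase activity of recombinant human VEGFR1 was read by fluorescence after electrophoretic separation of product from substrate, 1 h post-dosing; initial duplicate single-point testing at 25 uM, followed by concentration-series follow-up, with DMSO as baseline.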

| Structure (SMILES) | outcome | AC50 |
| --- | --- | --- |
| [O-]n1ccccc1=S.[O-]n1ccccc1=S.[Zn+2] | inactive | – |
| CC(=O)Nc1ccc(C(=O)CCl)cc1 | – | 40.1 µM (active) |
| O=[N+]([O-])c1cccc(Cl)c1 | inactive | – |
